In the library only some 9.3% were active in any assay of this set; here they are far more common.
ELG1 genotoxic: genotoxicity induction in ELG1-luciferase HEK293T cells | HEK293T ELG1-luciferase reporter, luminescence, 16 h | Potency, µM (highest dose often 46 µM), without a hit: at the top dose activity change, positive = activation, hits mostly activators | actives 1.3% (n = 330,000) | AID 504466; note: % of control where 0% means no effect; nearly all actives have a fitted effect of over 60% in size
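DMSO vehicle served as control against compound-treated ELG1-luciferase HEK293T cells; exposure lasted 16 hr at 37 °C and 5% CO2, followed by ONE-Glo luminescence detection after 30 min.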
FLuc modulator: counter-screen for miR-21 project: firefly luciferase inhibitors or activators. P08659. purified FLuc, Km substrates, luminescence inhibition. Potency, µM (series often up to 57.5 µM), without a hit: top-dose activity change, negative = inhibition, most hits filed as inhibitors. actives 6.9% (n = 360,000);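 note: plate controls were vehicle for no effect and reference inhibitor for full effect; nearly all actives have a fitted effect of over 55% in size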
Target sequence (P08659 whole entry, looked up): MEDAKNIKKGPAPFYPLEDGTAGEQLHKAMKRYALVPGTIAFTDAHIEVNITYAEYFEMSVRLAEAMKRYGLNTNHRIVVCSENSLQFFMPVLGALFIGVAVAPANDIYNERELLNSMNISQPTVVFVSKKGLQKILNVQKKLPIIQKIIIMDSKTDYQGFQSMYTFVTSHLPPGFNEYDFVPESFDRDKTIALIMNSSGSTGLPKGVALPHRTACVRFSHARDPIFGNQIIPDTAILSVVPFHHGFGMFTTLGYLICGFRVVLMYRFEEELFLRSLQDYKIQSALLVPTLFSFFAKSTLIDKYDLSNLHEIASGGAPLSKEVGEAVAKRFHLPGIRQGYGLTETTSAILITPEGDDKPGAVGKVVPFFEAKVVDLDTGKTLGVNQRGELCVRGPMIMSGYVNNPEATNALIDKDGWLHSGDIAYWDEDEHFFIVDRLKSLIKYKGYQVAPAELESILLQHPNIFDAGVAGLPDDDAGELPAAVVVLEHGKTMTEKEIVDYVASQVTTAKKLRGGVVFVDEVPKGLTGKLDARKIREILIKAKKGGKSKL
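Purified P. pyralis luciferase, 10 nM final, with Km-level 10 uM D-luciferin and 10 uM ATP in 50 mM Tris acetate pH 7.5, 10 mM Mg acetate, 0.01% Tween-20, 0.05% BSA; 6-point qHTS titration about 60 µM downward; luminescence read.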
ELG1 DNA repair: inhibitors of ELG1-dependent DNA repair in HEK293T cells. HEK293T ELG1-luciferase reporter, luminescence, 16 h; DNA damage induced by 5-fluorouridine. Potency, µM (doses to about 46.1 µM), inactives show at the highest dose activity change, negative = inhibition, actives largely listed as inhibitors. actives 2.3% (n = 330,000). AID 504467; note: % is set by controls: 0 for no effect and ±100 for the full control effect; nearly all actives have a fitted effect of over 55% in size
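Step one: seed 2,000 cells per well. Step two: pin-transfer compound or DMSO alongside 5-fluorouridine. Step three: incubate 16 hr, 37 °C, 5% CO2. Step four: add ONE-Glo, wait 30 min, read luminescence.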
NPC1 prom act: NPC1 promoter activation; Huh7 NPC1 promoter luciferase reporter, 24 h; AID 485313; actives 2.4% (n = 320,000); Potency, µM (top dose mostly 9.22 µM), for inactives: at the top dose activation, usual class: activators; note: % of control where 0% means no effect; nearly all actives have a fitted effect of over 60% in size
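Cells: Huh7 expressing luciferase under the NPC1 promoter, 1500/well. Seeded 2 h, compound added, incubated 24 h at 37 °C. Luciferase reagent, 10 min ambient, then luminescence.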
Rab9 promoter act: activators of Rab9 promoter. actives 2.8% (n = 320,000). Huh7 Rab9 promoter-luciferase reporter, luminescence, 24 h. Potency, µM (top dose mostly 9.22 µM), inactives show top-dose activation, negative = inhibition, most hits filed as activators; note: % of control where 0% means no effect; nearly all actives have a fitted effect of over 60% in size
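Luciferase signal after 10 min detection reagent at ambient indicates Rab9 promoter upregulation; stably transfected Huh7 cells were treated 24 h with compound in DMSO at 37 °C, 5% CO2.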
SMN2 splice up: SMN2 splice variant enhancement. Potency, µM (series often up to 46.1 µM), for inactives: at the top dose activity change, positive = activation, most hits filed as activators. actives 2.8% (n = 210,000). HEK293 SMN2-luciferase splicing reporter, luminescence, 30-36 h; note: % of control where 0% means no effect; nearly all actives have a fitted effect of over 55% in size
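qHTS luciferase splicing reporter: luminescence rises when SMN2 exon 7 is included in transfected HEK293 cells. Compound exposure lasted 30-36 h at 37C, with 4.5 mM final sodium butyrate as control, followed by a ONE-Glo read.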
* marks the source's active call; other numbers are inactive results; u = inconclusive; x = no result shown; [ ] = dose if it differs, or a comment. Calls come from the whole dose curve; as a rule, active = well fitted curve in the direction sought with a large enough effect; inconclusive = small, poorly fitted or top-dose-only effect, or another doubt; inactive = no such curve, though single readings can be large; an effect the other way counts as inactive or inconclusive. Potency is the fitted concentration of half-maximal effect.

SMILES	ELG1 genotoxic	FLuc modulator	ELG1 DNA repair	NPC1 prom act	Rab9 promoter act	SMN2 splice up
CCOc1ccc(CCNC(=O)c2ccc3nc(N4CCC(C)CC4)sc3c2)cc1OCC	x	-12.5%	x	x	x	-13.8%
CCC(C)NC(=O)C1c2ccccc2C(=O)N1Cc1ccc(F)cc1 (configuration not stated)	0.7%	-0.7%	3.9%	-7.7%	1.1%	x
CCc1ccccc1NC(=O)Cn1c(=O)n(CCc2ccccc2)c(=O)c2sc3ccccc3c21	x	-0.3%	x	x	x	-7.1%
Clc1ccc(CSc2ncn[nH]2)cc1	-1.5%	-14.0%	7.1%	-2.4%	4.2%	-6.8%
O=C(CCc1nnc(-c2ccc(-c3ccccc3)cc2)o1)N1CCCCC1	u	13.5µM*	u	u	u	x
O=C(O)c1cccc(Nc2ncnc3sccc23)c1	-0.5%	7.57µM*	26.5%	28.5%	14.8%	4.3%
Cc1oc2ncn(CC(C)C)c(=O)c2c1C(=O)NCCCN(C)Cc1ccccc1	x	-0.3%	x	x	x	x
COc1ccc(F)cc1S(=O)(=O)N1CCC2(CC1)OCCN2S(=O)(=O)c1cccs1	-5.9%	1.8%	-5.4%	0.9%	-1.9%	x
Cn1c(=O)c2c(nc(CN3CCN(c4ccccc4)CC3)n2Cc2ccccc2Cl)n(C)c1=O	0.2%	2.5%	u	-7.8%	10.6%	-12.6%
CCn1ncc(/C=N/NC(=O)c2ccc3c(c2)OCO3)c1C	6.7%	16.9µM*	-8.1%	-10.2%	6.8%	17.0%
COCC(C)n1c(SCC(=O)NC(=O)NC2CCCC2)nc2ccccc2c1=O (configuration not stated)	-1.4%	4.2%	-12.4%	17.5%	-4.8%	x
NNC(=O)c1ccccc1OCc1ccccc1	1.4%	-3.3%	0.0%	-2.7%	-3.6%	x
O=C(N/N=C\c1ccccc1OCc1ccccc1)c1ccco1	-1.3%	21.3µM*	16.9%	-0.5%	-0.2%	8.7%
COc1ccc(NC(=O)CN(C)C(=O)c2ccc(S(=O)(=O)Nc3ccccc3F)cc2)cc1	22.6%	13.5µM*	18.1%	1.5%	-5.4%	x
Cc1cc(C)n(-c2nc(C)c(C)c(=O)n2CC(=O)Nc2ccc([N+](=O)[O-])cc2)n1	x	2.7%	x	x	x	x
COc1ccccc1CCNC(=O)Cn1c(=O)oc2ccccc21	-8.1%	15.1µM*	1.3%	-7.0%	3.8%	x
Cc1cccc2c1NC(=O)/C2=C\C(=O)c1cccs1	7.9%	4.78µM*	20.2%	0.1%	0.2%	-32.9%
CC(C)CCn1c(/C=C/c2ccccc2)nc2ccccc21	x	4.26µM*	x	x	x	u
COc1cc2c(cc1NC(=O)C(C)Sc1cccc[n+]1[O-])oc1ccccc12 (configuration not stated)	14.0%	u	u	u	u	10µM*
O=C(NNC1=Nc2ccccc2SC1)c1cccc([N+](=O)[O-])c1	-9.3%	1.9%	16.4µM*	-2.5%	-0.4%	x
COC(=O)C1=C(C(=O)OC)[C@@H]2Nc3ccccc3[C@@]23C[C@@H](C(=O)OC)N(C(=O)CC(C)C)C3=N1	x	x	x	x	x	5.3%[9.22 µM]
Cc1oc2ccc(O)cc2c1C(=O)c1ccc([N+](=O)[O-])cc1	-6.3%	1.7%	u	0.0%	-0.7%	-17.2%
N/C(=N\c1nc2ccccc2o1)NC(=O)c1cccc(Cl)c1	7.1%	0.8%	14.1%	14.8%	2.4%	x
O=C(NCc1ccccc1)C(c1ccc(F)cc1)N(Cc1cccs1)C(=O)c1cnccn1 (configuration not stated)	-2.6%	0.6%	13µM*	-3.5%	0.1%	7.0%
CCN(CC)S(=O)(=O)c1ccc2c(c1)c(=O)c(C(=O)NCCCN(C)c1ccccc1)cn2C	-14.4%	3.4%	u	-1.2%	-5.0%	11.2µM*
SMILES	ELG1 genotoxic	FLuc modulator	ELG1 DNA repair	NPC1 prom act	Rab9 promoter act	SMN2 splice up
O=C(Nc1cccnc1)c1cccs1	-0.2%	1.0%	u	-23.8%	-4.5%	8.91µM*
CC(=Nc1cccc(C)c1)c1sc2ccccc2c1O	9.2µM*	3.01µM*	u	19.8%	u	12.6µM*
O=C(Nc1ccc(Br)cc1)c1cc2ccccn2n1	u	0.953µM*	u	0.562µM*	0.316µM*	x
COc1ccc(N(CC(=O)Nc2ccc3c(c2)OCCO3)S(=O)(=O)c2c(C)noc2C)cc1	0.5%	1.3%	-11.3%	-1.7%	-4.9%	-24.4%
O=C(COC(=O)c1ccccn1)c1cccc(Br)c1	-0.8%	19µM*	1.5%	u	-4.6%	x
CCCN(Cc1cccs1)C(=O)Nc1cc(OC)ccc1OC	x	-9.3%	x	x	x	x
COc1ccc(-c2nc(CCl)cs2)cc1	u	9.53µM*	u	18.5%	u	4.6%
O=C(Nc1cccc(-c2ccc(N3CCOCC3)nn2)c1)c1ccccc1	u	2.69µM*	0.0%	2.82µM*	u	x
N/C(=N\OC(=O)c1ccc(Cl)c(Cl)c1)c1cccc(CSc2ccccn2)c1	u	8.49µM*	u	u	u	x
O=C(N/N=C(/c1ccccc1)c1ccncc1)c1ccc2c(c1)OCO2	-0.8%	-2.1%	-28.2%	-0.5%	2.3%	-11.8%
O=C(Nc1ccc(N2CCOCC2)c(Cl)c1)c1ncn[nH]1	2.1%	21.3µM*	u	23.4%	8.7%	17.3%
Cc1ccc(C)c(N(C(=O)CNC(=O)c2ccco2)C(C(=O)NC2CCCC2)c2ccncc2)c1 (configuration not stated)	-3.1%	0.5%	-7.9%	-9.3%	0.4%	x
O=C(NCc1n[nH]c(=S)n1-c1ccc(Br)cc1)c1ccc(S(=O)(=O)N2CCCCC2)cc1	6.8%	1.3%	3.9%	1.7%	-1.6%	x
CCOC(=O)c1cnc(SCC(=O)NNC(=O)c2ccco2)nc1N	1.7%	2.7%	-4.6%	-5.1%	-4.9%	x
N#Cc1cccc(S(=O)(=O)Nc2c(NC3CCCCC3)c3ccccc3oc2=O)c1	2.6%	2.4%	9.1%	-2.0%	-0.9%	x
CCCCCCN=C(C)c1ccccc1O	-0.6%	6.1%	2.3%	0.6%	7.7%	x
O=C(Nc1nnc(Cc2ccccc2)s1)c1ccccc1	u	-17.8%	u	3.16µM*	u	x
COc1ccc(/C=C2\N=C(C(C)(C)C)OC2=O)c(OC)c1	-0.5%[9.26 µM]	u	0.0%	-0.9%	1.6%	x
Cc1sc2nc3c4ccccc4c(NCc4ccco4)nn3c(=O)c2c1C	7.08µM*	7.57µM*	u	u	2.82µM*	10µM*

Assay outcomes from PubChem.
